Measurements reported in PubChem BioAssay (NCI).
About 83,000 compounds went through this panel and 20% of them were active in at least one assay; those are over-represented in the sample as a whole.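 Values shown are percent growth following 48 h exposure of cells in 96-well plates to a single concentration of compound; below 10 was considered active.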 Calls of active or inactive are those of the source.

Experiments:
Experiment in all cases: NCI-60 one-dose screen, 48 h (100 = growth as untreated, 0 = no growth, -100 = all killed)
Conditions in all cases: 10 µM unless noted
SNB-75 CNS = test system: SNB-75 CNS
SNB-19 CNS = test system: SNB-19 CNS
U251 CNS = test system: U251 CNS
PC-3 prostate = test system: PC-3 prostate
SK-MEL-5 melanoma = test system: SK-MEL-5 melanoma
UACC-62 melanoma = test system: UACC-62 melanoma
LOX IMVI melanoma = test system: LOX IMVI melanoma
SK-MEL-28 melanoma = test system: SK-MEL-28 melanoma
SK-MEL-2 melanoma = test system: SK-MEL-2 melanoma
EKVX NSCLC = test system: EKVX NSCLC
SN12C renal = test system: SN12C renal
UO-31 renal = test system: UO-31 renal
TK-10 renal = test system: TK-10 renal
ACHN renal = test system: ACHN renal
CAKI-1 renal = test system: CAKI-1 renal
A498 renal = test system: A498 renal
CCRF-CEM leukemia = test system: CCRF-CEM leukemia
HT29 colon = test system: HT29 colon
MOLT-4 leukemia = test system: MOLT-4 leukemia
SR leukemia = test system: SR leukemia

SMILES	growth (SNB-75 CNS)	growth (SNB-19 CNS)	growth (U251 CNS)	growth (PC-3 prostate)	growth (SK-MEL-5 melanoma)	growth (UACC-62 melanoma)	growth (LOX IMVI melanoma)	growth (SK-MEL-28 melanoma)	growth (SK-MEL-2 melanoma)	growth (EKVX NSCLC)	growth (SN12C renal)	growth (UO-31 renal)	growth (TK-10 renal)	growth (ACHN renal)	growth (CAKI-1 renal)	growth (A498 renal)	growth (CCRF-CEM leukemia)	growth (HT29 colon)	growth (MOLT-4 leukemia)	growth (SR leukemia)
Clc1ccc(-c2nc(-c3cccs3)no2)c(Cl)c1	63.5% (inactive)	104% (inactive)	90.1% (inactive)	83.2% (inactive)	83.9% (inactive)	89% (inactive)	103% (inactive)	104% (inactive)	123% (inactive)	72.6% (inactive)	101% (inactive)	70.9% (inactive)	71.4% (inactive)	99.8% (inactive)	82% (inactive)	111% (inactive)	86% (inactive)			
Clc1nc(Cl)c2ncn(-c3ccccc3)c2n1		103% (inactive)	42.7% (inactive)	95.7% (inactive)	78.6% (inactive)	69% (inactive)	0.438% (active)	91.1% (inactive)	17.8% (inactive)	73.3% (inactive)	82% (inactive)	-77.3% (active)	71.9% (inactive)	68.6% (inactive)	-79.9% (active)		80.3% (inactive)	43.4% (inactive)	44.2% (inactive)	39% (inactive)
COc1ccc(C2=NN(C(=O)c3cc(OC)c(OC)c(OC)c3)C(c3ccc(C#N)cc3)C2)cc1OC (centres undefined)			21.5% (inactive)	31.4% (inactive)	17.7% (inactive)	43.6% (inactive)	33.6% (inactive)		35.6% (inactive)	33.4% (inactive)	53.5% (inactive)	18.2% (inactive)	31.9% (inactive)	44.6% (inactive)	5.45% (active)		29.9% (inactive)	-8.4% (active)	49.5% (inactive)	28.4% (inactive)
O=C1N(C2CCCCC2)C(=O)N1C1CCCCC1		68.6% (inactive)	48% (inactive)	-3% (active)	16.9% (inactive)	38.9% (inactive)	31% (inactive)		-7.37% (active)	51.3% (inactive)	49.9% (inactive)		8.07% (active)	11.4% (inactive)	28.7% (inactive)	-11.9% (active)	4.67% (active)	44.9% (inactive)	15.7% (inactive)	46.6% (inactive)
CN1C(=O)/C(=C/c2nc(-c3cccc(F)c3)n3ccccc23)c2ccccc21		76.8% (inactive)	56.7% (inactive)	81.6% (inactive)	64% (inactive)	71.3% (inactive)	48.8% (inactive)	89.1% (inactive)	68.2% (inactive)	79% (inactive)	85.9% (inactive)	89.8% (inactive)	61.7% (inactive)	39.9% (inactive)	68% (inactive)		88.9% (inactive)	89% (inactive)	71.6% (inactive)	60.5% (inactive)
NC(N)=NN=c1c(=O)c2ccccc2c1=O			72.1% (inactive)	78% (inactive)		103% (inactive)	-44.9% (active)	80% (inactive)	118% (inactive)	118% (inactive)	16.3% (inactive)	64.8% (inactive)	110% (inactive)	78% (inactive)	104% (inactive)	78.1% (inactive)	-27.9% (active)	-49.4% (active)	-33.1% (active)	
CN=C(NC)N/N=C(C)\C=N\NC(=NC)NC		99.4% (inactive)	98.8% (inactive)	94.8% (inactive)		97.5% (inactive)	109% (inactive)	110% (inactive)	117% (inactive)	101% (inactive)	96.4% (inactive)	83.7% (inactive)		101% (inactive)	89.1% (inactive)	96.3% (inactive)	106% (inactive)	104% (inactive)	101% (inactive)	
COc1ccc(-c2cncn2-c2ccc(-c3nc4cc(OC)c(OC)c(OC)c4s3)cc2)cc1N		72.1% (inactive)	56.3% (inactive)	30.1% (inactive)	26.9% (inactive)	53.7% (inactive)	62.4% (inactive)	78.5% (inactive)	7.6% (active)	58.4% (inactive)		16.1% (inactive)	83.3% (inactive)	59.6% (inactive)	30.4% (inactive)		45.9% (inactive)	43.7% (inactive)	40% (inactive)	43.4% (inactive)
COc1ccc2nc(-c3ccc(-n4cncc4-c4ccc(OC)c(N)c4)cc3)sc2c1		98.6% (inactive)	105% (inactive)	84.6% (inactive)		101% (inactive)	113% (inactive)	106% (inactive)	112% (inactive)	109% (inactive)	111% (inactive)	70.1% (inactive)	114% (inactive)	103% (inactive)	106% (inactive)		95.6% (inactive)	96.8% (inactive)	66.3% (inactive)	69.3% (inactive)
Cc1c(C(N)=O)sc2c1C(=O)N(Cc1ccccc1)C1=NN=C(c3ccc(Cl)cc3)CN12		52.8% (inactive)	29.9% (inactive)				17.2% (inactive)	72.8% (inactive)	66.8% (inactive)	62.7% (inactive)	61.5% (inactive)	26.3% (inactive)	59.4% (inactive)	21.9% (inactive)	18.6% (inactive)	105% (inactive)		34.9% (inactive)		
COc1cccc2c1O/C(=C\c1c([N+](=O)[O-])ncn1C)C2=O	101% (inactive)	106% (inactive)	97.4% (inactive)	-29.8% (active)	102% (inactive)	109% (inactive)	85.2% (inactive)	106% (inactive)	97.6% (inactive)		104% (inactive)	78.7% (inactive)	109% (inactive)	89% (inactive)	92.8% (inactive)	100% (inactive)	-7.36% (active)		85.3% (inactive)	62.8% (inactive)
COc1ccc(-c2c(N)noc2-c2cc(OC)c3c(c2)OCCO3)cc1		46.2% (inactive)	25.5% (inactive)	26.8% (inactive)	-21.3% (active)	32.7% (inactive)	19.6% (inactive)		49.9% (inactive)	37.1% (inactive)	30.8% (inactive)	41% (inactive)	77.8% (inactive)	22.3% (inactive)	45.4% (inactive)	2.33% (active)	13.4% (inactive)	8.42% (active)	10.3% (inactive)	11.6% (inactive)
COc1cc(/C=C/C(=O)N2CCN(C(=O)/C=C/c3ccccc3)CC2)cc(OC)c1OC		96.4% (inactive)	103% (inactive)	93.6% (inactive)	106% (inactive)	100% (inactive)	107% (inactive)	110% (inactive)	116% (inactive)	121% (inactive)	111% (inactive)	77.7% (inactive)	108% (inactive)	110% (inactive)	104% (inactive)		100% (inactive)	104% (inactive)	87.8% (inactive)	78.7% (inactive)
